From PubChem BioAssay AID1159580 (chemical genetic matrix, 2015)
The whole screen tested about 5,500 compounds, of which about 2,000 (36%) were called active. Not shown: some 18% with an inconclusive outcome. No stated cut-off is given here; in the data, active means normalized growth mostly below about 0.91 (no sharp cut-off); inconclusive means no clear call, values can overlap the other calls; inactive means mostly above about 0.92. This is one part of the list.

Assay: chemical genetic growth profiling, strain panel (AID 1159580);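 further: tested at 20 µM; growth read once vehicle control cultures reached saturation at 30 °C; 1 = growth at the plate median or of vehicle wells; lower values mean less growth of the strain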
Conditions: S. cerevisiae deletion strains, growth OD

Measured: normalized growth

CCCCC/C=C\C/C=C\C/C=C\C/C=C\CCCC(=O)NCC(=O)O
inactive: locus YAL040C, strain CLN3, hits give low values 1.02 | locus YDR150W, strain NUM1, hits give low values 1.03 | locus YDR363W, strain ESC2, hits give low values 1.02 | locus YER002W, strain NOP16, hits give low values 1.02 | locus YGR078C, strain PAC10, hits give low values 0.985 | locus YGR229C, strain SMI1, hits give low values 0.963 | locus YNL153C, strain GIM3, hits give low values 1.07 | locus YNL175C, strain NOP13, hits give low values 0.941 | locus YNL197C, strain WHI3, hits give low values 1.01 | locus YNL224C, strain SQS1, hits give low values 0.979 | locus YOR083W, strain WHI5 (second series), hits give low values 0.962
